Source: PubChem BioAssay AID1259343 (VanderVen Lab, College of Veterinary Medicine, Cornell …, 2017)
Among all 6,200 compounds or so, about 2,900 (47%) were called active. The set was probably picked from earlier hits. The list shows a part of the results. Unmarked numbers belong to inactive results. Cut-off read from the data, not from the text of the source: active = inhibition above about 50%; inactive = the rest.

Experiment: Mycobacterium tuberculosis growth inhibition, primary screen (AID 1259343)
Settings: inhibition: at 10 µM, stronger effect = higher value; outcome: 10 uM

SMILES	inhibition
CCN1C(=Cc2ccc3cc(C)ccc3[n+]2CC)Sc2ccccc21	56.1% (active)
Cc1ccc(Cn2nnc3c(SCC(=O)OCc4ccccc4)ncnc32)cc1	84.7% (active)
COc1c(Br)cc(Cl)cc1NCc1c(C)noc1C	14%
Cc1ccc(CSc2nc(CC(=O)NC3CCCCC3)cs2)cc1	81.7% (active)
O=C1C(=Cc2cccs2)CCC1=Cc1cccs1	103% (active)
CC(C)c1cc(=O)[nH]c(-n2nc(-c3cccs3)cc2NC(=O)c2ccc(F)cc2F)n1	99.7% (active)
Brc1c(-c2ccccc2)nc2ccccn12	40%
O=c1c2c(nc3c(-c4cccc5ccccc45)c[nH]n13)CCC2	88.6% (active)
COc1ccc(CC(N)c2csc(Nc3nncc4ccccc34)n2)cc1 (stereo unspecified)	91.7% (active)
O=C1C(=Cc2ccc(OC(F)F)cc2OC(F)F)Oc2cc(O)ccc21	56.9% (active)
CCOc1ccc(Cn2c(=O)oc3ccccc32)cc1	68.1% (active)
CCOc1ccc(OCCOc2cccc(C(F)(F)F)c2)cc1	84.9% (active)
CCOC(=O)CC(=O)N1CCC(c2nc(-c3ccc(Cl)cc3)no2)CC1	57.3% (active)
Clc1ccccc1CSc1nnc(-c2ccc3c(c2)OCO3)o1	1.82%
Cc1cccc(C2CC(C(=O)N(C)Cc3ccco3)CN(Cc3cccc(F)c3)C2)c1 (stereo unspecified)	54.6% (active)
Cc1cc(N2CCCCC2)nc(Nc2ccc(NS(=O)(=O)c3ccc4nc(C)sc4c3)cc2)n1	25.5%
O=C(CCl)Nc1cc([N+](=O)[O-])ccc1Cl	71.2% (active)
O=C(Nc1cccc(-c2cccc(F)c2)c1)C1CCN(Cc2cccs2)CC1	36.5%
OCC1(CCCc2ccccc2)CCN(Cc2cc(Cl)ccc2O)CC1	38.5%
Cc1ccc(-c2nc(C)c(C(C)C)c(N3CCNCC3)n2)cc1	44%
Cc1cc(Cl)cc2sc(N(CCCn3ccnc3)C(=O)/C=C/c3cccs3)nc12	75.5% (active)
CN(C1CCCCC1)S(=O)(=O)N1CCCC(c2nc(-c3cccc(F)c3)no2)C1 (stereo unspecified)	33.1%
COC(=O)c1cc2cc(Br)ccc2oc1=O	-45.4%
COc1cccc(F)c1OCc1nc(CC2CC2)no1	-44.2%
Nc1cc(S(=O)(=O)Nc2ccc(Br)cc2)ccc1Cl	30%
CCOc1ccccc1C(=O)Oc1ccc2ccc(O)cc2c1	40.6%

SMILES	inhibition
CCN(CCn1cccn1)Cc1nc(-c2ccc3c(c2)OCO3)no1	90.5% (active)
O=C(Cc1ccc(C(F)(F)F)cc1)Nc1ncccc1O	82.2% (active)
CC(C)(C)c1ccc(C2=NC(=Cc3ccc4c(c3)OCO4)C(=O)O2)cc1	-19.9%
Fc1ccc(CSc2ncnc3c2nnn3Cc2ccccc2F)cc1	-32.2%
O=S(=O)(CCCOc1ccc2c(c1)OCO2)N1CCCCCC1	86% (active)
Cc1cc(NCCCn2ccnc2)n2ncc(-c3ccc(Cl)cc3)c2n1	95.2% (active)
Cc1ccccc1C1c2ccsc2CCN1C(C)C(=O)N1CCCN(S(=O)(=O)c2ccc(C(C)(C)C)cc2)CC1 (stereo unspecified)	77.4% (active)
Cc1ccccc1-c1cnnc(NCCCn2ccc3ccccc32)n1	32.6%
O=S(=O)(c1cc(Br)ccc1Br)N1CCCc2ccccc21	7.14%
OCC1(Cc2ccccc2C(F)(F)F)CCN(c2ccc(Cl)cn2)CC1	8.01%
Cc1ccn2c(=O)nc(SCc3ccc(C(F)(F)F)cc3)nc2c1	22.7%
N#Cc1c(F)cccc1N1CCN(c2ccccc2O)CC1	-21.1%
COc1ccc2c(=O)c3c(=O)n(-c4ccccc4)c(C)nc3oc2c1	12.6%
O=C(CCCCl)Nc1nc(-c2ccc(F)cc2)cs1	12.9%
Cc1nn(CC(O)COc2ccc3c(c2)CCC3)c(C)c1C (stereo unspecified)	74.7% (active)
CCCn1cc(CNC(=O)c2ccc(Cl)cn2)cn1	-32.2%
OC(c1ccc(Cl)cc1)c1ccc(OC(F)F)cc1 (stereo unspecified)	19.4%
Cc1cc(C)c(OCC(=O)NS(=O)(=O)c2c(C)noc2C)c(C)c1	44%
O=S(=O)(Nc1cnc(Br)cn1)c1cccc(Cl)c1	10.2%
Oc1c(I)cc2oc3c(c2c1C=NCc1ccncc1)CCCC3	8.12%
COCCNC(=S)NN=C(C)c1ccc(Cl)s1	79.3% (active)
CC12CCC(CC1=NNc1nc3ccccc3o1)C2(C)C (stereo unspecified)	83.6% (active)
N#Cc1cccc(S(=O)(=O)Oc2ccc(F)c(F)c2)c1	100% (active)
CC(C)c1ccc(-c2nnn(CC(=O)c3ccc(O)cc3)n2)cc1	55.7% (active)
COc1ccc(Nc2cccc3nonc23)cc1	60.3% (active)
